Source: the supplement of paper PMC10849652
Targets with a hit are over-represented here; the source holds about 8,800 in all. About 0.5% of all pairs of compound and target were hits.

Assays:
Experiment in all cases: log2 fold change, soluble protein after heating vs DMSO (PISA); higher = thermal stabilisation; K562 lysate, 10 uM; active = over 0.2 and 3.5 SD of the protein, either way, in both replicates (recomputed)
[1] = compound: C1=CC=C(C=C1)[C@H](COC2=CC3=C(C=C2)NC(=O)N3)NC(=O)C4=CC=CN(C4=O)CC5=CC(=C(C=C5)F)F
Outline: (§1)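 Thermal stability, expressed as log-two fold change relative to solvent controls, is given from duplicates. Crude K562 extract in PBS pH 7.4 with 1 mM MgCl2, at 1 mg/mL protein, was treated with 10 μM compound for 30 min and heated in aliquots for 3 min across 48°C-58°C. After pooling, adjustment to 0.5% NP-40 at 4°C and centrifugation at 21,000xg for 90 min, supernatant protein was measured by TMTpro 16plex LC-MS/MS with channel sums equalised.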

[2] = compound: CC1=C(SC2=C1C(=N[C@H](C3=NN=C(N32)C)CC(=O)N)C4=CC=C(C=C4)Cl)C
Outline: as §1

[3] = compound: CC1=C2C(=CC=C1)N=C(N(C2=O)C3=CC=CC=C3C)CN4C=NC5=C(N=CN=C54)N
Outline: as §1

[4] = compound: Cc1sc2c(c1C)C(c1ccc(Cl)cc1)=N[C@@H](CC(=O)OC(C)(C)C)c1nnc(C)n1-2
Outline: as §1

[5] = compound: c1ccc([C@@H]2C[C@H]2NC2CCNCC2)cc1
Outline: as §1

Measured: log2 fold change

TRIM25 (UniProt Q14258)
Chain of UniProt Q14258 (Q14258 whole entry, looked up): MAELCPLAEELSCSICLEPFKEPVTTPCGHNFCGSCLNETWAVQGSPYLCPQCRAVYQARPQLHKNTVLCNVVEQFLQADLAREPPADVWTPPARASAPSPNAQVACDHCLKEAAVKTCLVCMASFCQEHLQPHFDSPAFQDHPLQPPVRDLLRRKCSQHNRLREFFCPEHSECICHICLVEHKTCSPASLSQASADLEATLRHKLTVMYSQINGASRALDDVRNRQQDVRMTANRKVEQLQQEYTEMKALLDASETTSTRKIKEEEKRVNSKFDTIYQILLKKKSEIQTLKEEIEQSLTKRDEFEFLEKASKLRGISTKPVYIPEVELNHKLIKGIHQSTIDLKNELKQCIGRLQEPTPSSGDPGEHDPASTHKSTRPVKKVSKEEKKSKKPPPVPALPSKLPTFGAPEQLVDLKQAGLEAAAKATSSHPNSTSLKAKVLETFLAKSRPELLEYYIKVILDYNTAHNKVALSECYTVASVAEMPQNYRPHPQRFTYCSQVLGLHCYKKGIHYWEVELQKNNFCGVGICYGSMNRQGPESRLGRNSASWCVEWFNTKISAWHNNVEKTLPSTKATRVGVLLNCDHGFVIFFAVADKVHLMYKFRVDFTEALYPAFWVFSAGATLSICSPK
inactive: [1] 0.047 | [2] 0.001 | [3] 0.001 | [4] 0.013 | [5] 0.044

UBXN6 (UniProt Q9BZV1)
Chain of UniProt Q9BZV1 (Q9BZV1 whole entry, looked up): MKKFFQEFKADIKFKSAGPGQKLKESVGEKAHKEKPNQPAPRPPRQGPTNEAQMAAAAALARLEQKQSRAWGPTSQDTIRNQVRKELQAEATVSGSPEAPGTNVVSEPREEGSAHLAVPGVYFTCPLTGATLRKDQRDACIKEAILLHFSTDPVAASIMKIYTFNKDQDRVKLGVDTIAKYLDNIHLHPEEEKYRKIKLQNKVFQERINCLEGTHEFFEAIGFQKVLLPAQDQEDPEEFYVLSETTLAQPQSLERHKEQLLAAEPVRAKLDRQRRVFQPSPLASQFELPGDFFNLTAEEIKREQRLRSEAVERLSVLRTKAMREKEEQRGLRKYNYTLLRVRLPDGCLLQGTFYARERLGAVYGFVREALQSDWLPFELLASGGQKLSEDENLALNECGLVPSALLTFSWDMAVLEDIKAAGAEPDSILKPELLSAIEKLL
inactive: [1] -0.03 | [2] 0.027 | [3] 0.03 | [4] 0.022 | [5] 0.031

TOX4 (UniProt O94842)
inactive: [1] -0.011 | [2] 0.001 | [3] -0.021 | [4] -0.019 | [5] -0.146

TMEM87A (UniProt Q8NBN3)
Chain of UniProt Q8NBN3 (Q8NBN3 whole entry, looked up): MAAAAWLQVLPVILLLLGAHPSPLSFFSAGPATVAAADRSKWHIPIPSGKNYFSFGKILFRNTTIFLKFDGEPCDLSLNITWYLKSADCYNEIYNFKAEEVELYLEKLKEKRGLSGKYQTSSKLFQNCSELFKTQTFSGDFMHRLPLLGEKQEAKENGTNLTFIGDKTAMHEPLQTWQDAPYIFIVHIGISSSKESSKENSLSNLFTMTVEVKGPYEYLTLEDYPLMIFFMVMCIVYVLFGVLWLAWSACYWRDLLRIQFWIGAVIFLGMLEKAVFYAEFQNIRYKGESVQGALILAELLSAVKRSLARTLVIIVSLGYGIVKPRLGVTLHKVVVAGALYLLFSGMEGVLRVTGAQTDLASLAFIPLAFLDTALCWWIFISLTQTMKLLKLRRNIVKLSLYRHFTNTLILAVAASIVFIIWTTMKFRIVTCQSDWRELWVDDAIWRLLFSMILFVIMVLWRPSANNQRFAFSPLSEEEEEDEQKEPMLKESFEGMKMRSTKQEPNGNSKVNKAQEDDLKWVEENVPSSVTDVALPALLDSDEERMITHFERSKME
inactive: [1] 0.066 | [2] -0.014 | [3] -0.011 | [4] -0.011 | [5] -0.128

TCP11L1 (UniProt Q9NUJ3)
inactive: [1] -0.023 | [2] -0.031 | [3] -0.02 | [4] -0.021 | [5] -0.095

TDRKH (UniProt Q9Y2W6)
Chain of UniProt Q9Y2W6 (Q9Y2W6 whole entry, looked up): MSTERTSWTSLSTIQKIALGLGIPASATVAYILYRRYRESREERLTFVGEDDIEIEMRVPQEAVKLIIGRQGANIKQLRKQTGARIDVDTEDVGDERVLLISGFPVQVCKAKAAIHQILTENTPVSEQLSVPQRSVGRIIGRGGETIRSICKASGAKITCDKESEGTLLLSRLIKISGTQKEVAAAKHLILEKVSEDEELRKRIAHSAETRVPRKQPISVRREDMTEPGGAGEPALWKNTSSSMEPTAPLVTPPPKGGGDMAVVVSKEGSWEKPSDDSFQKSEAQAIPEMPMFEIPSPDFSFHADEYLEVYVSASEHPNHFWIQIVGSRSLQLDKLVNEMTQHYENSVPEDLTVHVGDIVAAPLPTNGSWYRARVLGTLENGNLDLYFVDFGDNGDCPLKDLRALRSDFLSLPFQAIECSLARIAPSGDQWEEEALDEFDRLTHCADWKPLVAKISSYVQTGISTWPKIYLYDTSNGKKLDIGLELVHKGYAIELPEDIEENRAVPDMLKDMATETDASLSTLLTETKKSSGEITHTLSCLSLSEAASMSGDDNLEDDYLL
inactive: [1] -0.02 | [2] -0.028 | [3] 0.1 | [4] 0.005 | [5] -0.053

TGFBRAP1 (UniProt Q8WUH2)
Chain of UniProt Q8WUH2 (Q8WUH2 whole entry, looked up): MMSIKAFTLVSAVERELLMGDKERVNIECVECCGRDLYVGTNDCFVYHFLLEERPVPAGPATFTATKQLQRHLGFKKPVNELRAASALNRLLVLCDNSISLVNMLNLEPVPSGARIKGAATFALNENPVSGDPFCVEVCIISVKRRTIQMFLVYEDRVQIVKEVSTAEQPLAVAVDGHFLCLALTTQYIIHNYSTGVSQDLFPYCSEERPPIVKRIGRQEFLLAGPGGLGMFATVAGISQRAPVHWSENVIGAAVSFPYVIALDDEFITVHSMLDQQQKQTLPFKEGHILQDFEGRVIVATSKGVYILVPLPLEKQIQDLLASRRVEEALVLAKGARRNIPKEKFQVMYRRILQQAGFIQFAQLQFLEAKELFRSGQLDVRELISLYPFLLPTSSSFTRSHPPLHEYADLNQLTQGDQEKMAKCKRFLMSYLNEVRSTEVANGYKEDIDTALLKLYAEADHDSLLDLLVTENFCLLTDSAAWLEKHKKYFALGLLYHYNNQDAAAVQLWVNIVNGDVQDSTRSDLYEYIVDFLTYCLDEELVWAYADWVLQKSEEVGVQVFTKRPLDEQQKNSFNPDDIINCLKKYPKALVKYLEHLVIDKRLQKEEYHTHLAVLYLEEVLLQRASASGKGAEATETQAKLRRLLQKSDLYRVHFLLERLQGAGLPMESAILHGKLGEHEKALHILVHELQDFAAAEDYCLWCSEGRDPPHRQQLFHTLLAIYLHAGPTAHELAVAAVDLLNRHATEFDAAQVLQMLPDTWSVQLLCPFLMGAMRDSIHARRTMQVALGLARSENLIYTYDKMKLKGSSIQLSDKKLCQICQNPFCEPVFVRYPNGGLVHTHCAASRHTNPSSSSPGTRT
inactive: [1] -0.035 | [2] 0.024 | [3] 0 | [4] 0.05 | [5] -0.014

TUBA3C (UniProt P0DPH7)
Chain of UniProt P0DPH7 (P0DPH7 whole entry, looked up): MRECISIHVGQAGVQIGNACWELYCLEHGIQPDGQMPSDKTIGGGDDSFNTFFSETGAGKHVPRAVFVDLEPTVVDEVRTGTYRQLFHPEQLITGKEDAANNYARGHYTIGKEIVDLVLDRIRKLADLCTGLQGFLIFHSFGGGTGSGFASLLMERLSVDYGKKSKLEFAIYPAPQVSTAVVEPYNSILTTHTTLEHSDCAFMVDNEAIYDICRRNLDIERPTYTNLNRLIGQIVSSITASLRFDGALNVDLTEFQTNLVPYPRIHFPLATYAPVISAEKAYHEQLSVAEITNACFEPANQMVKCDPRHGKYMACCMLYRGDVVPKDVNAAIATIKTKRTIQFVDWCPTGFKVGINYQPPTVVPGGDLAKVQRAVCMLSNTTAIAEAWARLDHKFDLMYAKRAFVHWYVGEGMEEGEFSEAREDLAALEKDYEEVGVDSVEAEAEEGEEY
inactive: [1] 0.012 | [2] 0.022 | [3] 0.029 | [4] -0.017 | [5] -0.074

UBR1 (UniProt Q8IWV7)
inactive: [1] -0.032 | [2] 0.002 | [3] -0.026 | [4] 0.026 | [5] 0

TPP2 (UniProt Q5VZU9)
inactive: [1] 0.004 | [2] -0.117 | [3] 0.001 | [4] 0.034 | [5] -0.08

TRMT10A (UniProt Q8TBZ6)
Chain of UniProt Q8TBZ6 (Q8TBZ6 whole entry, looked up): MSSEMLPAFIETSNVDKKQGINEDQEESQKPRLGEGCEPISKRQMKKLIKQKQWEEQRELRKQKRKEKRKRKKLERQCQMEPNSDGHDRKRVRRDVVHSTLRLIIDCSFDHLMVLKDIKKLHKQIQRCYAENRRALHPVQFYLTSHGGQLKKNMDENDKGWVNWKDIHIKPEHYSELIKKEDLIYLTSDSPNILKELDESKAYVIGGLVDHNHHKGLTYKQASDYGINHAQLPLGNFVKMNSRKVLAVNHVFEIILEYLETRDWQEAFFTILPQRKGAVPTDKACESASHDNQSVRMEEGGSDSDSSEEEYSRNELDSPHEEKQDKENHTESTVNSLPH
inactive: [1] -0.046 | [2] 0.099 | [3] -0.025 | [4] 0.016 | [5] -0.029

TMEM87B (UniProt Q96K49)
inactive: [2] 0.02 | [3] 0.075 | [4] 0.001 | [5] 0.038
active: [1] 0.529

TSPAN13 (UniProt O95857)
inactive: [1] 0.076 | [2] 0.025 | [3] -0.048 | [4] 0.187 | [5] -0.131

UBE3B (UniProt Q7Z3V4)
inactive: [1] -0.085 | [2] -0.144 | [3] -0.047 | [4] -0.045 | [5] 0.078

TJP1 isoform 2 (UniProt Q07157)
inactive: [1] 0.048 | [2] 0.02 | [3] 0 | [4] 0.061 | [5] -0.009

UBE2L6 (UniProt O14933)
Chain of UniProt O14933 (O14933 whole entry, looked up): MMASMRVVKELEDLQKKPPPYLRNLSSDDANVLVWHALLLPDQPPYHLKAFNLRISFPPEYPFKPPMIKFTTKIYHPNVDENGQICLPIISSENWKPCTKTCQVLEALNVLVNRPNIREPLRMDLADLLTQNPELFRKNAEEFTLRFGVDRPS
inactive: [1] -0.01 | [2] 0 | [3] -0.068 | [4] 0.032 | [5] 0.008

TUBB4A (UniProt M0QYM7)
inactive: [1] -0.207 | [2] -0.162 | [3] 0.016 | [5] -0.074

TTC5 (UniProt Q8N0Z6)
Chain of UniProt Q8N0Z6 (Q8N0Z6 whole entry, looked up): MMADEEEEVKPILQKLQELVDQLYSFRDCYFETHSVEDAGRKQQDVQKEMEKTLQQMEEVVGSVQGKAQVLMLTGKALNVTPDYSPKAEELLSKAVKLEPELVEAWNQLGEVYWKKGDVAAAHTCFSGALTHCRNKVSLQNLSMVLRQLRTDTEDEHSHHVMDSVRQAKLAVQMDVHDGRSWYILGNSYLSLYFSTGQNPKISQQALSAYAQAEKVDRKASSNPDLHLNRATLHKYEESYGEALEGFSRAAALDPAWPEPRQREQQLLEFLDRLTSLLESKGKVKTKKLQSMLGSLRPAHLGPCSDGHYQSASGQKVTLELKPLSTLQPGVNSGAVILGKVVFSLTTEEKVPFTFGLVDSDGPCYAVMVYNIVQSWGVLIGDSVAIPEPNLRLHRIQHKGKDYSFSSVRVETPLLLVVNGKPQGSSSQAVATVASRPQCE
inactive: [1] -0.022 | [2] 0.009 | [3] 0.035 | [4] 0.039 | [5] 0.002

TUBA1C (UniProt Q9BQE3)
inactive: [1] 0.043 | [2] 0.03 | [3] 0.023 | [4] 0.003 | [5] -0.006

TECR (UniProt Q9NZ01)
inactive: [1] -0.131 | [2] 0.083 | [3] 0.015 | [4] 0.017 | [5] 0.046

TUBB6 (UniProt Q9BUF5)
Chain of UniProt Q9BUF5 (Q9BUF5 whole entry, looked up): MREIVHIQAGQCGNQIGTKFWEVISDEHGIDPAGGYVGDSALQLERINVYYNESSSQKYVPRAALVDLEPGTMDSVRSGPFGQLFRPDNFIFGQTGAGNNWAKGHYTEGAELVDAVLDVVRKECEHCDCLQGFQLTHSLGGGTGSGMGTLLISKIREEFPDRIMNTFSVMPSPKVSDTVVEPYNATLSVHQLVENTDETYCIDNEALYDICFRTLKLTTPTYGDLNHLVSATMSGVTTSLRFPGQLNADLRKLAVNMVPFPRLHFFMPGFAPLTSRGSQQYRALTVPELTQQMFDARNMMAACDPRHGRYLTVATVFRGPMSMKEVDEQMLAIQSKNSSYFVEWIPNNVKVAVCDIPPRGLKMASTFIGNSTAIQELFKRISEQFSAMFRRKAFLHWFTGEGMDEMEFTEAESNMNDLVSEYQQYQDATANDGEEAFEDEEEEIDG
inactive: [1] -0.005 | [2] 0.033 | [3] 0.02 | [4] 0.017 | [5] 0.027

TTC38 (UniProt Q5R3I4)
inactive: [1] -0.001 | [2] 0 | [3] 0.05 | [4] 0.003 | [5] 0.126

TTLL12 (UniProt Q14166)
inactive: [1] -0.004 | [2] 0.013 | [3] 0.011 | [4] 0.015 | [5] 0.033

TUT4 (UniProt Q5TAX3)
inactive: [1] -0.032 | [2] -0.024 | [3] 0.035 | [4] 0.009 | [5] -0.021

TGOLN2 isoform 7 (UniProt O43493)
inactive: [1] 0.065 | [2] -0.029 | [3] -0.015 | [4] -0.017 | [5] -0.069
